Values joined by “and” are separate entries in the source; they are usually repeats but may differ in a detail not shown here. Identical values can stand only once. Active and inactive are the calls of the source. Unless noted, no rule for the calls is given here.
Experiments:
[1] = HepG2 liver cancer cell viability effects, profiling panel, resazurin fluorescence, 24 h, PK04 Diversity Set (AID 1172); conditions: higher = more signal; also: test concentration not given here
[2] = basal S. cerevisiae growth modulation, no modifier, primary screen, OD600, strain BY4716, 24 h, basal condition (AID 1173); conditions: OD600, 24 h, higher = more signal, called active from +8 up or from −8 down
[3] = MM1S myeloma cell viability, profiling panel, resazurin fluorescence, basal, 24 h, PK04 Diversity Set (AID 1174); conditions: higher = more signal, called active from +8 up or from −8 down;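 also: MM1S multiple myeloma cell line; test concentration not given here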
[4] = biological target: Dihydroorotate dehydrogenase (quinone), mitochondrial (Plasmodium falciparum (isolate 3D7)) (UniProt Q08210); experiment: PfDHODH enzyme inhibitors, primary screen, biochemical, C-terminal His tag, absorbance 600 nm (AID 1175); conditions: DCIP absorbance 600 nm, higher = more signal, called active from +8 up or from −8 down;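 also: recombinant parasite enzyme with a five histidine tag at its C terminus; test concentration not given here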
[5] = S. cerevisiae RM11-1a growth modifiers, primary screen, strain RM11-1a, OD600, basal, 24 h (AID 1177); conditions: OD600, 24 h, higher = more signal, called active from +8 up or from −8 down;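 also: cultures grown under basal conditions with no added stressor; test concentration not given here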
[6] = E. coli acrAB mutant growth effects, primary screen, E. coli filamentation inducers, strain DRC39, OD650, 24 h (AID 1178); conditions: higher = more signal, called active from +8 up or from −8 down;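 also: growth measured as culture turbidity by optical density at 650 nm; test concentration not given here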
[7] = E. coli acrAB mutant growth effects, primary screen, E. coli filamentation inducers, strain DRC39, OD650, 48 h (AID 1179);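 also: screen aims at cell division blockers that make cells filament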; conditions: E. coli DRC39 delta-acrAB growth, higher = more signal, called active from +8 up or from −8 down
[8] = RPMI8226 myeloma cell viability, profiling panel, resazurin fluorescence, basal, 24 h, PK04 Diversity Set (AID 1180); conditions: higher = more signal;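 also: RPMI8826 multiple myeloma cell line at 5000 cells per well; test concentration not given here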
[9] = biological target: E3 ubiquitin-protein ligase XIAP (Homo sapiens) (UniProt P98170); experiment: XIAP binders, primary screen, biophysical, small-molecule microarray, fluorescence 635 nm (AID 1181); conditions: small-molecule microarray binding, higher = more signal;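 also: score merges 667 nm emission and signal to noise over triplicate slides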
[10] = P. aeruginosa biofilm formation inhibitors, primary screen, strain PAO1, LB-PBS medium, absorbance 600 nm (AID 1176); also: test concentration not given here; conditions: P. aeruginosa PAO1 growth/biofilm, A600, 12 h; higher = more signal

Dihydroorotate dehydrogenase (quinone), mitochondrial (Plasmodium falciparum (isolate 3D7)), sequence (Q08210 whole entry, looked up): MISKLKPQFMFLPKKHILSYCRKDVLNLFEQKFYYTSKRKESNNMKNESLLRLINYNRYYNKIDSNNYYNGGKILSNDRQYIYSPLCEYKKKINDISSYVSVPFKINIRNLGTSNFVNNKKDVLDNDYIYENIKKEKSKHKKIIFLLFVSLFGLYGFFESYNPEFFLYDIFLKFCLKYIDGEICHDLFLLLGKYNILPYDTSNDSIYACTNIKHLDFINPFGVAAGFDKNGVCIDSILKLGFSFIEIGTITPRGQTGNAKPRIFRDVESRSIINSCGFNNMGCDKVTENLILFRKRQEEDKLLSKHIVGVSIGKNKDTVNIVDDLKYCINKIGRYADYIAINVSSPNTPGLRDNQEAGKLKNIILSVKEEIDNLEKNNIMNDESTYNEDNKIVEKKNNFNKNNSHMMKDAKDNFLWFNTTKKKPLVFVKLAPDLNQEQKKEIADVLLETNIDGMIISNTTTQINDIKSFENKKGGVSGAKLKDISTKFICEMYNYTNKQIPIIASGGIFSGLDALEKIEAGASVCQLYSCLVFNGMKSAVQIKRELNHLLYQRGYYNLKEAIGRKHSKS
E3 ubiquitin-protein ligase XIAP (Homo sapiens), sequence (P98170 whole entry, looked up): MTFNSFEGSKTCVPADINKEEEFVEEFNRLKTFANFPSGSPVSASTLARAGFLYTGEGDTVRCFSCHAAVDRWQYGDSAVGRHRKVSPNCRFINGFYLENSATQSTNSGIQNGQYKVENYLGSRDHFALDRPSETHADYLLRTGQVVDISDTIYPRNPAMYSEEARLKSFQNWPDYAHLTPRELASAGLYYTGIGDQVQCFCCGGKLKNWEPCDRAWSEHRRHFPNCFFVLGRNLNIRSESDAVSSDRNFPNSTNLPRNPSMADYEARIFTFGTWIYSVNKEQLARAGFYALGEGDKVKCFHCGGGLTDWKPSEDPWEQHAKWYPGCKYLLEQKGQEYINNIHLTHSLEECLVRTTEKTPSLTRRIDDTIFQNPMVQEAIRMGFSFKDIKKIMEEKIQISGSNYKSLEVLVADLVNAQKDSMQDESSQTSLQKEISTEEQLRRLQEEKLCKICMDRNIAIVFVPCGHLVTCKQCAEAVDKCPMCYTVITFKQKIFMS

Structure (SMILES) | z-score [1] | z-score [2] | z-score [3] | composite z-score [4] | z-score [5] | z-score [6] | z-score [7] | z-score [8] | composite z-score [9] | z-score [10]
CC(C)N1CC=CC23O[C@@H]4C=CCCOC(=O)C4[C@H]2C(=O)N(C(C)CO)[C@@H]3C1=O (some centres undefined) | -0.0777 and -1.21 | -1.44 (inactive) and 0.111 (inactive) | 0.963 (inactive) and 0.93 (inactive) | -0.0877 (inactive) and 1.49 (inactive) | -1.2 (inactive) and 0.934 (inactive) | 1.2 (inactive) and 1.42 (inactive) | 0.847 (inactive) and 1.13 (inactive) | 1.32 and 0.67 | -0.128 and -0.133 | 
Cc1ccc(S(=O)(=O)N[C@@H]2COC(=O)CC=C[C@@H](C)[C@@H]3C=C[C@H](O)[C@@H](COC(=O)CC=C[C@H]2C)O3)cc1 | -0.29 and 0.458 | -0.595 (inactive) and 0.228 (inactive) | -0.0856 (inactive) and 0.441 (inactive) | 0.178 (inactive) and -4.95 (inactive) | -0.169 (inactive) and -0.14 (inactive) | 0.245 (inactive) and -1.15 (inactive) | 0.0957 (inactive) and -0.599 (inactive) | -0.541 and 0.341 | -0.138 and -0.124 | -0.212 (inactive) and -0.0781 (inactive)
COC(=O)C1=C(C)N(Cc2ccccc2)C2=C(C(C)=O)C[C@@](O)(C(=O)OC)C(=O)N2[C@@H]1c1ccccc1 | 0.5 and 0.54 | -1.89 (inactive) and -2.55 (inactive) | -1.51 (inactive) and 0.956 (inactive) | -0.557 (inactive) and -0.986 (inactive) | -1.29 (inactive) and -2.02 (inactive) | -0.0507 (inactive) and 0.915 (inactive) | 0.0063 (inactive) and -1.49 (inactive) | 1.28 and 0.192 | 0.215 and -0.005 | 0.781 (inactive)
C[N+](C)(C)CCCCCCNC(=O)[C@@H]1C[C@@H]2C(=O)N[C@@H](CCCC[N+](C)(C)C)C(=O)N2[C@@H]1c1ccc(O)cc1 | 0.104 and 0.822 | 0.292 (inactive) and 0.384 (inactive) | 0.436 (inactive) and 0.422 (inactive) | -0.792 (inactive) and -0.983 (inactive) | 1.06 (inactive) and 1.11 (inactive) | 0.52 (inactive) and -0.04 (inactive) | 0.801 (inactive) and -0.431 (inactive) | 0.608 and -0.287 | -0.277 and -0.227 | -0.462 (inactive) and 0.0499 (inactive)
C=CCN(C(=O)C(c1cccs1)N(C(=O)/C=C\C(=O)O)C(C)(C)CO)C(C)(C)C (centres undefined) | -0.432 and -0.115 | -1.64 (inactive) and -0.838 (inactive) | 0.626 (inactive) and 0.391 (inactive) | -0.98 (inactive) and -0.499 (inactive) | -1.86 (inactive) and -1.72 (inactive) | 1.97 (inactive) and 0.291 (inactive) | 2.07 (inactive) and 0.946 (inactive) | 0.356 and 0.366 | -0.0669 and 0.0153 | 0.454 (inactive) and -0.0837 (inactive)
O=C1NC(=O)C2C1C=CC(C(O)c1ccc([N+](=O)[O-])cc1)N2Nc1ccc(Cl)cc1Cl (centres undefined) | -1.01 and 0.266 | -8.52 (active) and -8.8 (active) | 0.52 (inactive) and -0.103 (inactive) | -0.87 (inactive) and -1.11 (inactive) | -0.728 (inactive) and -1.12 (inactive) | -0.0259 (inactive) and 0.6 (inactive) | -0.568 (inactive) and 0.615 (inactive) | 0.425 and 0.122 | -0.0102 and 0.0975 | 2.4 (inactive) and 2.49 (inactive)
COC(=O)C1=C(C)N(Cc2ccccc2)C2=C3C(=O)N(C)C(=O)[C@@H]3[C@@](O)(C(=O)OC)C(=O)N2[C@@H]1c1ccccc1 | 0.498 and -1.16 | -0.816 (inactive) and -1.23 (inactive) | 0.92 (inactive) and -0.281 (inactive) | -0.105 (inactive) and -0.613 (inactive) | -0.544 (inactive) and -2.42 (inactive) | 0.448 (inactive) and -0.0247 (inactive) | 0.275 (inactive) and 0.0957 (inactive) | 0.922 and -0.377 | -0.0622 and -0.0848 | -0.27 (inactive) and 0.0039 (inactive)
C=CCN(C(=O)C(c1cccs1)N(C(=O)/C=C\C(=O)O)c1c(Cl)cccc1CO)c1ccc(OC)cc1 (centres undefined) | 0.154 and -2.56 | -2.07 (inactive) and -1.37 (inactive) | 1.02 (inactive) and -0.0953 (inactive) | -5.76 (inactive) and -2.28 (inactive) | -0.736 (inactive) and 0.0288 (inactive) | 0.976 (inactive) and 0.515 (inactive) | 1.11 (inactive) and 0.57 (inactive) | 0.509 and -0.0282 | 0.0264 and -0.0795 | -0.18 (inactive)
C[C@@]1([C@@H](NC(=O)Cc2ccccc2)c2ccc(-c3ccccc3)cc2)C[C@H]1C1CCCCC1 | -1.11 and 1.82 and -1 | 0.332 (inactive) and 0.351 (inactive) and 1.3 (inactive) | -0.506 (inactive) and 1.03 (inactive) and -1.05 (inactive) | -4.04 (inactive) and -0.594 (inactive) and -0.535 (inactive) | 1.75 (inactive) and 0.465 (inactive) and 1.58 (inactive) | -0.305 (inactive) and -0.278 (inactive) and -1.43 (inactive) | -0.0393 (inactive) and -0.777 (inactive) and -0.74 (inactive) | -3.36 and 2.84 and -1.47 | 0.102 and 0.0464 and -0.02 | 2.92 (inactive) and 1.4 (inactive) and 1.18 (inactive)
C=CCN(CCCCC)C(=O)C1N(c2c(Cl)cccc2CO)C(=O)C2C(C(=O)O)C3C=CC21O3 (centres undefined) | -1.63 and -0.873 | 0.0191 (inactive) and -0.402 (inactive) | -1.48 (inactive) and -0.932 (inactive) | 0.564 (inactive) and -1.24 (inactive) | 0.501 (inactive) and 0.477 (inactive) | -0.957 (inactive) and -1.11 (inactive) | -0.992 (inactive) and -1.16 (inactive) | -1.52 and -1.3 | -0.237 and -0.0414 | -0.441 (inactive) and -0.578 (inactive)
Cc1cc2c(nc1C)CCCN2CC(C)ON=C[C@@H](C)[C@H](OCc1ccccc1)C(C)C (some centres undefined) | -0.524 | -0.0028 (inactive) | -0.567 (inactive) | 0.103 (inactive) | 0.776 (inactive) | -0.0901 (inactive) | -0.549 (inactive) | -0.394 | 0.0546 | -0.172 (inactive)
C=CCN(C(=O)C1N(c2c(Cl)cccc2CO)C(=O)C2C(C(=O)O)C3C=CC21O3)C(C)(C)C (centres undefined) | 0.0972 and 0.393 | 0.134 (inactive) and -0.493 (inactive) | -0.0453 (inactive) and 1.02 (inactive) | -0.395 (inactive) and -0.725 (inactive) | 0.42 (inactive) and -1.92 (inactive) | 0.0114 (inactive) and 1.34 (inactive) | -0.228 (inactive) and 1.65 (inactive) | -0.338 and 0.957 | -0.217 and -0.113 | -0.497 (inactive) and 0.053 (inactive)
C=CCN(CCCC)C(=O)C1N(CCOCCO)C(=O)C2C(C(=O)O)C3C=CC21O3 (centres undefined) | -0.171 and -0.143 | 0.492 (inactive) and 1.27 (inactive) | -0.451 (inactive) and -0.748 (inactive) | 0.457 (inactive) and 0.856 (inactive) | -0.119 (inactive) and 0.178 (inactive) | 0.127 (inactive) and -0.229 (inactive) | -0.11 (inactive) and -0.406 (inactive) | -0.472 and -0.68 | 0.0258 and -0.304 | 0.413 (inactive) and 0.261 (inactive)
C=CCN(Cc1ccccc1)C(=O)C1N(C(C)(C)CO)C(=O)C2C(C(=O)O)C3C=CC21O3 (centres undefined) | -0.767 and 0.937 | 0.424 (inactive) and -0.874 (inactive) | -0.796 (inactive) and 0.0609 (inactive) | 1.25 (inactive) and 0.316 (inactive) | -1.32 (inactive) and -0.417 (inactive) | -0.0429 (inactive) and 0.296 (inactive) | -0.0639 (inactive) and 0.0039 (inactive) | -0.699 and 0.447 | 0.0322 and -0.328 | -0.112 (inactive) and -0.193 (inactive)
O=C(NN=C1C[C@@H](O)[C@@H](O)[C@@H]2[C@@H]3C(=O)N(Cc4ccc5c(c4)OCO5)C(=O)[C@@H]3CC[C@H]12)OCc1ccccc1 | -0.0124 | 0.0375 (inactive) | -0.203 (inactive) | -1.62 (inactive) | 0.273 (inactive) | 0.883 (inactive) | 1.4 (inactive) | -0.2 | 0.106 | -0.437 (inactive)
C=CCN(C(=O)C1N(CCCCCCO)C(=O)C2C(C(=O)O)C3C=CC21O3)c1ccc(OC)cc1 (centres undefined) | 0.831 and 0.525 | -2.35 (inactive) and -2.45 (inactive) | 1.04 (inactive) and -0.294 (inactive) | -1.78 (inactive) and -2.48 (inactive) | -1.53 (inactive) and -0.292 (inactive) | 1.15 (inactive) and 0.43 (inactive) | 1.16 (inactive) and 0.716 (inactive) | 1.37 and 0.372 | -0.0492 and 0.0972 | -0.401 (inactive)
CCCC[C@@H]1CN2[C@H](c3ccc(Br)cc3)[C@@H](C)CC[C@H]2C(=O)O1 | 0.0187 and 0.563 | -1.99 (inactive) and -1.8 (inactive) | 0.0474 (inactive) and 0.358 (inactive) | 0.0663 (inactive) and -0.155 (inactive) | 0.434 (inactive) and -0.478 (inactive) | 1.06 (inactive) and 0.354 (inactive) | 0.958 (inactive) and 0.41 (inactive) | 0.735 and 0.839 | -0.256 and -0.352 | 0.192 (inactive) and -0.172 (inactive)

From PubChem BioAssay
